Source: PubChem BioAssay AID588727 (Southern Research Specialized Biocontainment Screening …, 2011)
Hit rate of the full screen: of about 350,000 compounds, about 450 (0.13%) were called active. How the calls were made is not given here. Not all results are given here. Entries with a potency or affinity are not part of this list.

Experiment: inhibitors of VEEV TC-83 cytopathic effect, confirmation, Vero cells (AID 588727)
Conditions: VEEV TC-83 cytopathic effect inhibition, at 20 µM
[1] = stronger effect = higher value unless noted
[2] = measured here: 10K pilot screen inhibition, stronger effect = higher value

Cc1ccnc(NC(=O)CCC(=O)N(CC(=O)NCc2ccc(F)cc2)CC2CCCO2)c1 (stereo not given)
inhibition [1]: 0.42% (inactive)

COc1ccccc1-c1cn[nH]c1-c1ccc(OCc2ccc(F)cc2)cc1O
inhibition [1]: 3.76% (inactive)

OCCOCCNc1ncnc2c1c(-c1ccccc1)cn2-c1ccccc1
inhibition [1]: 10.9% (inactive)

c1ccc(-c2cn(-c3ccccc3)c3ncnc(NCCCN4CCOCC4)c23)cc1
inhibition [1]: 9.07% (inactive)

COc1ccc(NC(=O)CN2CCCCC2)cc1S(=O)(=O)N1CCCCC1
inhibition [1]: 0.88% (inactive)

NC(=O)CC(NC(=O)Cc1cccc2ccccc12)c1ccc(NCc2ccc(F)c(F)c2)c([N+](=O)[O-])c1 (stereo not given)
inhibition [1]: 0.49% (inactive)

CNC(=O)/C(C#N)=C/c1cn(CC(=O)OC)c2ccccc12
inhibition [1]: 0.69% (inactive)

COc1cc2cc(C(=O)O)[nH]c2c(OC)c1OC
inhibition [1]: 0.1% (inactive)

COc1ccc(OC)c2[nH]c(C(=O)N3CCC(C(=O)O)CC3)cc12
inhibition [1]: 0.69% (inactive)

COC(=O)c1cc(S(=O)(=O)N2CCN(c3ccc([N+](=O)[O-])cc3)CC2)c[nH]1
inhibition [1]: 3.14% (inactive)

O=S(=O)(/C=C/c1ccccc1)Oc1ccccc1
inhibition [1]: inactive

Cc1c(C)n(CCCN(C)C)c2ncnc(Nc3ccccc3)c12
inhibition [1]: 1.72% (inactive)

COc1ccccc1Nc1ncnc2c1c(C)c(C)n2CCO
inhibition [1]: 0.65% (inactive)

CCOc1ccc(NC(=O)CN(C)C(=O)CCC2CCCCC2)cc1OCC
inhibition [1]: 2.6% (inactive)

NNc1nc(-c2ccccc2Cl)c2cc(Br)ccc2n1
inhibition [1]: 1.08% (inactive)

O=C(CCC1CCCN(C(=O)CCN2CCCCC2=O)C1)NCc1ccccc1F (stereo not given)
inhibition [1]: 0.405% [measured here: 10K pilot screen inhibition, stronger effect = higher value] | outcome [1]: inactive

C=CCN1C(=O)c2ccc(C(=O)NCCc3ccc(OC)c(OC)c3)cc2C1=O
inhibition [1]: 0.34% (inactive)

CC1CCCCC1NC(=O)COCc1cc(-c2cccs2)on1 (stereo not given)
inhibition [1]: inactive

Cc1cc(C(=O)Cn2nnc3ccccc3c2=O)c(C)n1-c1c(C)n(C)n(-c2ccccc2)c1=O
inhibition [1]: inactive

COc1ccc(-n2c(C)cc(C(=O)Cn3nnc4ccccc4c3=O)c2C)cc1
inhibition [1]: 1.42% (inactive)

CC1Sc2ccc(S(=O)(=O)CCC(=O)N3CCCC3)cc2NC1=O (stereo not given)
inhibition [1]: 2.36% (inactive)

O=C(CSc1nc(-c2ccccc2Cl)ns1)c1ccc(Cl)cc1
inhibition [1]: 1.15% (inactive)

COC(=O)c1ccc(N/C(=N/S(=O)(=O)c2ccccc2)c2ccccc2)cc1
inhibition [1]: 1.58% (inactive)

CCC(C)N=Cc1c(Nc2ccccc2)nc2c(C)cccn2c1=O (stereo not given)
inhibition [1]: inactive

CCCC[C@H]1COCCS(=O)(=O)N1Cc1cccc([N+](=O)[O-])c1
inhibition [1]: inactive

O=C(NCc1cccnc1)/C(=C/c1ccc(-c2cccc(Cl)c2)o1)S(=O)(=O)c1ccccc1
inhibition [1]: 9.73% (inactive)

O=C(NCc1cccnc1)/C(=C\c1ccc(-c2ccc(Cl)c(Cl)c2)o1)S(=O)(=O)c1ccccc1
inhibition [1]: 0.29% (inactive)

O=C(Cc1ccc(Br)cc1)NC1CCCc2ccccc21 (stereo not given)
inhibition [1]: 3.28% (inactive)

O=C(CCNC(=O)c1ccccc1)NC1CCCc2ccccc21 (stereo not given)
inhibition [1]: inactive

O=C(CCNC(=O)c1ccc([N+](=O)[O-])cc1)NC1CCCc2ccccc21 (stereo not given)
inhibition [1]: 9.16% (inactive)

O=C(NC1CCCc2ccccc21)c1ccc(Br)cc1 (stereo not given)
inhibition [1]: 0.82% (inactive)

CC(SCC(=O)Nc1ccccc1Br)c1nc2ccccc2c(=O)[nH]1 (stereo not given)
inhibition [1]: inactive

CCCOc1ccc(C(=O)Nc2cc(S(=O)(=O)N3CCOCC3)ccc2N2CCOCC2)cc1
inhibition [1]: 6.81% (inactive)

CC(=O)c1ccc(S(=O)(=O)N2CCN(C(=O)c3ccc(-n4nc(C)c(Cl)c4C)cc3)CC2)cc1
inhibition [1]: 2.19% (inactive)

O=[N+]([O-])c1cccc(/C=C/c2ccccn2)c1
inhibition [1]: 0.25% (inactive)

O=[N+]([O-])c1cccc(/C=C/c2ccncc2)c1
inhibition [1]: inactive

O=C(CCNS(=O)(=O)c1cccc(Cl)c1)OCC(=O)N1CCN(C(=O)c2ccco2)CC1
inhibition [1]: 0.85% (inactive)

O=C(CC1SC(N2CCOCC2)=NC1=O)Nc1ccccc1Cl (stereo not given)
inhibition [1]: 2.68% (inactive)

C=CCN1C(c2ccc(Br)cc2)=CS/C1=C(\C#N)c1nnc(N2CCOCC2)n1-c1ccccc1
inhibition [1]: 11.4% (inactive)

CC(=O)/C(C#N)=C1\NC(=O)C(Cc2cc(Cl)ccc2Cl)S1 (stereo not given)
inhibition [1]: 3.03% (inactive)

Cc1ccccc1CC1SC(N)=NC1=O (stereo not given)
inhibition [1]: 1.28% (inactive)

Cc1ccccc1CC1SC(N=C(N)N)=NC1=O (stereo not given)
inhibition [1]: 1.59% (inactive)

O=C1N/C(=N\c2ccccn2)SC1Cc1ccccc1Cl (stereo not given)
inhibition [1]: 4.16% (inactive)

O=c1c2ccccc2nc(-c2ccco2)n1-c1nc2ccccc2s1
inhibition [1]: 1.81% (inactive)

FC(F)Oc1ccc(NC(=S)N2CCc3ccccc32)cc1
inhibition [1]: 0.39% (inactive)

Cc1ccccc1C(=O)N1CCC(C(=O)Nc2sccc2C(N)=O)CC1
inhibition [1]: 2.51% (inactive)

CN(Cc1ccc(O)cc1)C1CCCCC1
inhibition [1]: 1.27% (inactive)

OCC1(CCOc2ccccc2)CCN(Cc2cn[nH]c2-c2ccc(F)cc2)CC1
inhibition [1]: 2.7% (inactive)

OCC1(CCOc2ccccc2)CCN(Cc2ccncc2)CC1
inhibition [1]: 0.23% (inactive)

C=CCOc1ccc(C=Nc2ccc(Cl)cc2)c(O)c1
inhibition [1]: 0.47% (inactive)

Cc1c(C(=O)N(C)CCn2ccnc2C)oc2c(F)cccc12
inhibition [1]: 1.03% (inactive)

CCN(CC)C(=O)c1sc(NC(=O)c2ccoc2C)c(C(=O)OC)c1C
inhibition [1]: 1.79% (inactive)

O=C(NCCN1CCOCC1)c1ccc(/C=C2\Sc3ccccc3N(Cc3ccccc3F)C2=O)cc1
inhibition [1]: 10.8% (inactive)

CN1CCN(CCCNC(=O)c2ccc(/C=C3\Oc4ccccc4N(Cc4ccccc4F)C3=O)cc2)CC1
inhibition [1]: 13.6% (inactive)

COc1ccccc1N1CCN(C(=S)Nc2ccccc2)CC1
inhibition [1]: 1.3% (inactive)

CC(C)Oc1ccc(Cl)cc1Nc1nc(NCCO)nc(N2CCCC2)n1
inhibition (stronger effect = higher value): 4.93% (inactive) | inhibition [2]: 4.53%

Cc1ccc(NC(=O)CN2C(=O)NC3(CCCc4ccccc43)C2=O)c([N+](=O)[O-])c1 (stereo not given)
inhibition [1]: 1.12% (inactive)

Cc1ccccc1NS(=O)(=O)c1nnc(NC(=O)c2ccccc2F)s1
inhibition (stronger effect = higher value): 1.96% (inactive) | inhibition [2]: 3.31%

CC1(C)CC(=O)C=C(/C=C/c2ccccc2)C1
inhibition [1]: 0.62% (inactive)

C(=C\c1ccncc1)/c1ccccc1
inhibition [1]: 0.98% (inactive)

Cc1ccnc(SCc2cc(=O)c(OC(=O)c3cc([N+](=O)[O-])ccc3Cl)co2)n1
inhibition [1]: 0.24% (inactive)

CCOC(=O)c1sc(=S)sc1SCc1cccc(C(F)(F)F)c1
inhibition [1]: inactive

O=S1(=O)C=C(SCc2ccc(F)cc2)Nc2ccccc21
inhibition [1]: inactive

CCCc1c(C(=O)Nc2ccc(F)cc2)cnn1-c1ccccc1
inhibition [1]: 7.43% (inactive)

CCCc1c(C(=O)Nc2ccc(F)cc2F)cnn1-c1ccccc1
inhibition [1]: inactive

CCCc1c(C(=O)NNc2cccc(Cl)c2)cnn1-c1ccccc1
inhibition [1]: 2.24% (inactive)

CCCc1c(NC(=O)Nc2ccc(F)cc2)cnn1-c1ccc(Cl)cc1
inhibition [1]: 3.23% (inactive)

CC(Sc1nc2ncc(Cl)cc2[nH]1)C(=O)c1c(N)n(C)c(=O)n(C)c1=O (stereo not given)
inhibition [1]: 10.7% (inactive)

Cn1ncc2c(=O)[nH]cnc21
inhibition [1]: 0.51% (inactive)

CC(=O)Nc1ccc(S(=O)(=O)N(C)CC(=O)OCC(=O)N(CC(C)C)C2CCS(=O)(=O)C2)cc1 (stereo not given)
inhibition [1]: 6.9% (inactive)

COc1ccc(NC(=O)CN(C)C(=O)c2cn(-c3ccccc3)nc2-c2cccnc2)cc1
inhibition [1]: 6.98% (inactive)

CSCCC(NS(=O)(=O)c1ccc(Cl)cc1)C(=O)OCC(=O)NC12CC3CC(CC(C3)C1)C2 (stereo not given)
inhibition [1]: 2.38% (inactive)

O=C1Nc2ccccc2C1(O)c1ccccc1O (stereo not given)
inhibition [1]: 0.23% (inactive)

COc1cc2c(O)c3c(c(-c4ccc5c(c4)OCO5)c2cc1OC)C(=O)OC3
inhibition [1]: 8.81% (inactive)

COc1c(NC(C)=O)c2c(c([N+](=O)[O-])c1OC)C(=O)OC2
inhibition [1]: 0.9% (inactive)

O=S(=O)(NCc1ccccc1Cl)c1ccc(-n2cnnn2)cc1
inhibition [1]: 1.99% (inactive)

C=CCNC(=S)NNC(=O)c1ccc(OCCC)cc1
inhibition [1]: 1.27% (inactive)

CCCCC(=O)NC(=S)NNC(=O)c1ccc(OC)cc1
inhibition [1]: 11% (inactive)

CCCOc1ccc(C(=O)NNC(=S)NC(=O)c2ccccc2)cc1
inhibition [1]: 7.4% (inactive)

CCC(=O)NC(=S)NNC(=O)c1ccc(OC)cc1
inhibition [1]: 3.83% (inactive)

CCCn1c(N)c(C(=O)CSc2nnc(N)s2)c(=O)[nH]c1=O
inhibition [1]: 8.01% (inactive)

CCC1(CC)NC(=O)N(CC(=O)Nc2ccc(C)cc2C)C1=O
inhibition [1]: 1.89% (inactive)

Cc1cn([C@H]2C[C@H](O)[C@@H](CNC(=O)[C@@H]3CCCN3Cc3ccccc3)O2)c(=O)[nH]c1=O
inhibition [1]: 1.26% (inactive)

COCC(=O)N1CCCC(C(=O)c2ccc(-c3ccccc3)c(F)c2)C1 (stereo not given)
inhibition [1]: 3.71% (inactive)

COc1cc(OC)c(OC)cc1/C=C/C(=O)c1ccc(NS(=O)(=O)c2ccc(C)cc2)cc1
inhibition [1]: 6.43% (inactive)

COc1cc(/C=C/C(=O)c2ccc(NS(=O)(=O)c3ccc(C)cc3)cc2)ccc1OC(F)F
inhibition [1]: 42.9% (inactive)

COCCNC(=O)CCCn1c(=O)c2cc(OC)c(OC)cc2n(CC(=O)Nc2ccccc2OC)c1=O
inhibition [1]: 1.37% (inactive)

O=C(CCc1ccccc1)N1CCN(c2ccc(Cl)cc2)CC1
inhibition [1]: 0.61% (inactive)

CCCN(CCC)CCCNC(=O)c1ccc2c(Cl)c3c(nc2c1)CCC3
inhibition [1]: inactive

CCCCN(CC)CCNC(=O)c1ccc2c(Cl)c3c(nc2c1)CCC3
inhibition [1]: inactive

COc1cc2cc(C(=O)N/N=C/c3ccc(F)cc3)[nH]c2cc1OC
inhibition [1]: 2.5% (inactive)

CCN1CCN(c2cc(C)c3cc(NC(=S)N4CCN(c5ccc(F)cc5)CC4)ccc3n2)CC1
inhibition [1]: 0.9% (inactive)
